# Hits are enriched below; roughly 27% of the tested compounds scored in any of these assays.
# CYP2C9 inhib: blockers of cytochrome P450 2C9 activity – biochemical, luminescence, ADME assay, primary screen; P11712; CYP2C9 Supersomes, luciferin-H conversion; inhibition, % at 5 µM; 96,000 compounds, 20% hits; AID 777, 2007;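 active means blocking of liver enzyme CYP2C9 beyond about 50% at 5 µM, limit read from the data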
# CYP2C19 activ: human CYP2C19 activators, primary screen, biochemical, luminescence; Cytochrome P450 2C19 (Homo sapiens), P33261; recombinant CYP2C19, luciferin-H EGE luminescence; hits give high values; 0 = fully inhibited enzyme, 1 = untreated enzyme; activation factor at 5 µM; 96,000 tested, under 10 active;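 active means activation factor of at least 2 at 5 µM in the primary screen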
# sEH act: soluble epoxide hydrolase activators, primary screen, biochemical, human sEH. Bifunctional epoxide hydrolase 2 (Homo sapiens), P34913. purified human sEH enzymatic activity, activator screen. activation, % at 2 µM. 91,000 compounds, 0.04% hits; in the data active means activation above about 37%
# Target sequence (P34913 whole entry, looked up): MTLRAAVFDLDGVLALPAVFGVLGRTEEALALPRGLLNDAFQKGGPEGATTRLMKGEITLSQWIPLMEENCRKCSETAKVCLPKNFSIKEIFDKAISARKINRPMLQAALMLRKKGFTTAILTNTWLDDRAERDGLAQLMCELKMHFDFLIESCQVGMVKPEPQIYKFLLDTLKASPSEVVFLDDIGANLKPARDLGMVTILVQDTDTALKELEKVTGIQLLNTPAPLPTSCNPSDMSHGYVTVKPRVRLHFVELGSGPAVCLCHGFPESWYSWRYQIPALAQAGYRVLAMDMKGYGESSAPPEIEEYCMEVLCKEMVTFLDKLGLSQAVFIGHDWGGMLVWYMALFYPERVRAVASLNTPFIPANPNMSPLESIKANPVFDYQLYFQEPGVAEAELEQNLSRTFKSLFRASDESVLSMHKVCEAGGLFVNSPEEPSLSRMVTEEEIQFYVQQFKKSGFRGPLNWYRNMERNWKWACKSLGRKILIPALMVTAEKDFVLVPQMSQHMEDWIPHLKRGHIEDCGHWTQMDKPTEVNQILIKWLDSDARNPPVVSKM
# sEH inhibitor: soluble epoxide hydrolase inhibitors, primary screen, biochemical, human sEH; recombinant human sEH enzymatic activity assay; inhibition, % at 2 µM; 91,000 compounds, 0.34% hits; AID 707, 2007; in the data active means inhibition above about 80%
# CYP2C19 inh: blockers of cytochrome P450 2C19 activity – biochemical, luminescence, ADME assay, primary screen. CYP2C19 Supersomes, luciferin-H EGE luminescence, 30 min. 96,000 compounds, 21% hits. inhibition, % at 5 µM. AID 778, 2007. P33261;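 active means CYP2C19 inhibition above a set limit at 5 µM in the primary screen, cut at about 50% in these data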
# CYP2C9 act: human CYP2C9 activators, primary screen, biochemical, luminescence | AID 1024, 2008 | 96,000 compounds, 1.4% hits | activation factor at 5 µM | recombinant CYP2C9, luciferin-H conversion; hits give high values; factor 1 = untreated enzyme, 0 = blocked;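 active means activation factor of 2 or more for CYP2C9 at a 5 µM dose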
# Hits are given with their value; 0 = inactive; - = no result shown.
SMILES,CYP2C9 inhib,CYP2C19 activ,sEH act,sEH inhibitor,CYP2C19 inh,CYP2C9 act
CC1(C)CC(=O)C2=C(C1)Nc1[nH]c(=S)[nH]c(=O)c1C2c1ccccc1 (stereo unspecified),0,0,0,0,0,0
Cc1ccc(NS(=O)(=O)c2ccc(NC(=O)[C@@H]3CCCC[C@@H]3C(=O)O)cc2)c(C)c1,0,0,0,0,0,0
C=CCN(CC=C)S(=O)(=O)c1ccc(NC(=S)NC(=O)c2ccco2)cc1,0,0,0,0,0,0
CCOC(=O)N1CCN(C(=O)c2oc3ccc(S(=O)(=O)N4CCCCCC4)cc3c2C)CC1,72.8,0,0,0,79.9,0
C=CCNc1nnc(-c2ccncc2)s1,0,0,0,0,77.1,0
c1cc2cn[nH]c2cc1NC1CCCCCC1,63.8,0,0,0,99.4,0
CC(CCc1ccco1)NC(=O)c1cc2c(-c3ccccc3F)nn(C)c2s1 (stereo unspecified),93.0,0,0,0,78.4,0
CCOc1ccccc1C(=O)NC(C)c1ccc2c(c1)OCO2 (stereo unspecified),0,0,0,0,80.0,0
Cc1ccc(-c2nn3c(C)nnc3c3ccccc23)cc1S(=O)(=O)NC(C)c1ccccc1 (stereo unspecified),72.8,0,0,0,50.2,0
COc1ccc(CSc2nc(C)cc(=O)[nH]2)cc1Br,0,0,0,0,71,0
CC1CCCC(C)N1C(=O)CSc1nnc(CSc2ncccn2)n1C (stereo unspecified),0,0,-,-,0,0
COc1ccc(CCNC(=O)c2nonc2N)cc1,-,-,0,0,-,-
O=C1CCC(=O)N1c1nc2nc(-c3ccccc3)cc(-c3ccccc3)n2n1,0,0,-,-,0,0
CCC1=NN=C(c2ccc(F)cc2)C(c2c[nH]c3ccccc23)N1O (stereo unspecified),-,-,0,0,-,-
c1ccc(Cn2nnnc2C(c2cccs2)N2CCCCCC2)cc1 (stereo unspecified),-,-,0,0,-,-
Cc1cc(C(C)(C)C)oc1C(=O)N(CC(=O)NC1CCCC1)Cc1ccc(F)cc1,0,0,0,0,0,0
O=[N+]([O-])c1ccc(NNC(=S)Nc2ccccc2)cc1,78.6,0,0,0,58.9,0
Cc1cc(C)cc(Oc2ccc(C(F)(F)F)cc2C#N)c1,52,0,0,0,58,0
COc1cc(NC(=O)c2cccs2)c(C(=O)OCC(=O)NCc2ccccc2)cc1OC,0,0,0,0,0,0
O=c1oc(-c2cccc(S(=O)(=O)N3CCOCC3)c2)nc2ccccc12,0,0,-,-,0,0
CCc1nc(NCc2cccnc2)c2oc3ccccc3c2n1,58,0,0,0,92,0
CC(C)C(=O)NC(=S)Nc1ccc(S(=O)(=O)N(C)Cc2ccccc2)cc1,55.1,0,0,0,0,0
N#Cc1c2n(c3c(=O)n(Cc4ccccc4Cl)cnc13)CCCCC2,67.6,0,0,0,59.0,0
Cc1ccc(S(=O)(=O)NCCNC(=O)N2CCOCC2)cc1,0,0,0,0,0,0
O=C(COC(=O)c1c2ccccc2cc2ccccc12)Nc1ncc(C(F)(F)F)cc1Cl,0,0,0,0,0,0
SMILES,CYP2C9 inhib,CYP2C19 activ,sEH act,sEH inhibitor,CYP2C19 inh,CYP2C9 act
CCn1c(SCC(=O)c2ccc3ccccc3c2)nnc1-c1ccco1,0,0,0,0,0,0
Cc1ccc2nc(CSc3nnc(Cc4cccs4)n3C3CCCCC3)cc(=O)n2c1,52,0,-,-,71,0
Cc1ccc(S(=O)(=O)CC(=O)Nc2ccc(S(=O)(=O)Nc3onc(C)c3C)cc2)cc1,67,0,0,0,0,0
COc1cccc2c(=O)c(C/C=C(/C)Cl)c(C)[nH]c12,0,0,0,0,84,0
O=C(NC1CCCCCC1)c1ccc(N2CCCC2=O)cc1,0,0,-,-,0,0
CCC(=O)NCCc1nc2ccccc2[nH]1,0,0,0,0,0,0
COc1ccc(C(=O)NCc2cccnc2)cc1Br,72.5,0,0,0,0,0
CCOC(=O)C1=C(C)NC(=O)NC1C1CC=CCC1 (stereo unspecified),0,0,0,0,52,0
CCCC(c1nnnn1CCc1ccccc1)N1CCN(C(=O)c2ccco2)CC1 (stereo unspecified),0,0,0,0,0,0
CC(=O)C1=C(C)NC(=O)NC1c1cccc(O)c1 (stereo unspecified),0,0,0,0,0,0
Cc1ccc(C(=O)Nc2ccc(S(=O)(=O)N3CCN(C)CC3)cc2)o1,0,0,-,-,0,0
C=CCn1c2ccccc2c2nnc(SCC(=O)NC(C(=O)OC)C(C)C)nc21 (stereo unspecified),90,0,0,0,100,0
CCCCc1oc2c(c(=O)c1C)C(=O)CC(c1ccccc1)C2 (stereo unspecified),78.0,0,0,0,100.3,0
O=C(NCCC1=CCCCC1)C1CCCN(S(=O)(=O)c2cnc[nH]2)C1 (stereo unspecified),66,0,-,-,96,0
CCOc1cc(/C=C(/C#N)c2nc3ccccc3[nH]2)ccc1OCc1ccc(C(=O)O)o1,-,-,0,0,-,-
O=C(NCc1ccccc1)c1ccc(S(=O)(=O)N2CCCC2)cc1,0,0,0,0,0,0
CCn1c(=O)cc(SCC(=O)Nc2ccc(OC)c(OC)c2)c2ccccc21,0,0,0,0,60,2
Oc1c(C(c2cccs2)N2CCC3(CC2)OCCO3)sc2ncnn12 (stereo unspecified),58.2,0,0,0,86.7,0
CCCc1nc2c(C)ccc(C)c2c(N)c1CC,0,0,0,0,0,0
CCN(c1cccc(C)c1)S(=O)(=O)c1ccc2c3c(cccc13)C(=O)N2,-,-,0,0,-,-
O=C(Oc1ccc(-c2cnc3ccccc3n2)cc1)c1ccco1,0,0,0,0,0,0
Cc1cccc(-c2nc(CS(=O)CC(=O)N3CCCCC3)c(C)o2)c1 (stereo unspecified),70,0,-,-,0,0
O=C(NCCCN1CCCC1=O)c1cccc(C(F)(F)F)c1,77.1,0,0,0,0,0
CC1=CCC(C(=O)O)(C(=O)N/N=C/c2cccs2)C(c2ccc(F)cc2)C1 (stereo unspecified),67,0,0,0,0,0
Cc1cc(=O)[nH]c(SCc2nc3ccccc3s2)n1,0,0,-,-,0,0
Cc1ccc(NC(=S)C2=C(O)c3ccccc3N(C)S2(=O)=O)cc1,100,0,0,0,0,0
Cc1cccc(NC(=O)NNC(=O)c2cc(-c3ccccc3Cl)nc3ccccc23)c1,61.6,0,0,0,0,0
Cc1cc(N2CCN(c3ccc(F)cc3)CC2)nc2cc(O)ccc12,0,0,0,0,0,3.2
O=C(CSc1nnc(Cc2cccs2)n1-c1ccccc1)NC1CCCCC1,72,0,0,0,55,0
CCOC(=O)N1CCN(S(=O)(=O)c2ccc(OC)c(Cl)c2Cl)CC1,0,0,0,0,99,0

# Assay outcomes deposited in PubChem by several laboratories.
